# Data from PubChem BioAssay (NCI).
# About 83,000 compounds went through this panel and 20% of them were active in at least one assay; those are over-represented in the sample as a whole.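 Treatment: one concentration, 48 hours, 96-well format. Scoring: percent growth, with anything below 10 considered active.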 A number with no mark means an inactive call. Activity calls are given as the source filed them.
# Legend:
# Test in all cases: NCI-60 one-dose screen, 48 h (100 = growth as untreated, 0 = no growth, -100 = all killed)
# Conditions in all cases: 10 µM unless noted
# SK-MEL-2 melanoma = tested on: SK-MEL-2 melanoma
# EKVX NSCLC = tested on: EKVX NSCLC
# SN12C renal = tested on: SN12C renal
# UO-31 renal = tested on: UO-31 renal
# TK-10 renal = tested on: TK-10 renal
# ACHN renal = tested on: ACHN renal
# CAKI-1 renal = tested on: CAKI-1 renal
# A498 renal = tested on: A498 renal
# CCRF-CEM leukemia = tested on: CCRF-CEM leukemia
# MOLT-4 leukemia = tested on: MOLT-4 leukemia
# SR leukemia = tested on: SR leukemia
# RPMI-8226 leukemia = tested on: RPMI-8226 leukemia
# OVCAR-8 ovarian = tested on: OVCAR-8 ovarian
# OVCAR-5 ovarian = tested on: OVCAR-5 ovarian
# OVCAR-4 ovarian = tested on: OVCAR-4 ovarian
# SK-OV-3 ovarian = tested on: SK-OV-3 ovarian
# IGROV1 ovarian = tested on: IGROV1 ovarian
# OVCAR-3 ovarian = tested on: OVCAR-3 ovarian
# HS 578T breast = tested on: HS 578T breast
# NCI/ADR-RES ovarian = tested on: NCI/ADR-RES ovarian
SMILES,growth (SK-MEL-2 melanoma),growth (EKVX NSCLC),growth (SN12C renal),growth (UO-31 renal),growth (TK-10 renal),growth (ACHN renal),growth (CAKI-1 renal),growth (A498 renal),growth (CCRF-CEM leukemia),growth (MOLT-4 leukemia),growth (SR leukemia),growth (RPMI-8226 leukemia),growth (OVCAR-8 ovarian),growth (OVCAR-5 ovarian),growth (OVCAR-4 ovarian),growth (SK-OV-3 ovarian),growth (IGROV1 ovarian),growth (OVCAR-3 ovarian),growth (HS 578T breast),growth (NCI/ADR-RES ovarian)
O=C(CN1C(=O)/C(=C/c2ccccc2Cl)SC1=S)N1CCOCC1,103%,99.8%,78.5%,66.5%,112%,61.2%,90.9%,119%,61.8%,85.9%,34.3%,58.8%,97.1%,98.3%,78.2%,124%,107%,77.1%,106%,95.5%
CCOc1ccc(C(=O)NC(=S)Nc2ccc(S(N)(=O)=O)cc2)cc1,104% [100 µM],101% [100 µM],100% [100 µM],77.9% [100 µM],92.6% [100 µM],101% [100 µM],87.9% [100 µM],96.6% [100 µM],101% [100 µM],110% [100 µM],97.7% [100 µM],102% [100 µM],89% [100 µM],103% [100 µM],84.7% [100 µM],102% [100 µM],96.4% [100 µM],97.9% [100 µM],89.2% [100 µM],102% [100 µM]
CCN(CC)c1ccc(/C=N/Nc2nc(-c3ccc(Br)cc3)cs2)c(O)c1,94.6%,90.9%,23.1%,65.4%,96.5%,76.1%,55.1%,102%,1.36% (active),12.3%,3.58% (active),38.4%,81.6%,91.5%,70.2%,103%,78.8%,61.3%,102%,95.3%
COc1cc(C2CC(c3cc(OC)c(OC)c(OC)c3)=NN2C(C)=O)ccc1OCc1ccc(F)cc1 (stereo not given),69.5%,59.4%,53.9%,29.7%,50.5%,59.2%,53.2%,59.4%,59.9%,30.6%,39.7%,36.6%,61.9%,57.8%,42.1%,80.1%,45.8%,70.3%,58.8%,60.6%
C#CCOc1cc(N(CC)CC)ccc1C(C(=O)NC(C)(C)C)N(C(=O)C1CCc2cc(F)ccc2O1)c1ccccc1F (stereo not given),-39.4% (active),44.5%,43.7%,23.3%,45%,18.7%,22.4%,33.3%,31.8%,5.25% (active),16.3%,18%,31.7%,57.7%,43.4%,39.6%,54%,33.1%,68.7%,42.5%
COc1c(F)ccc(C(=O)Nc2ccc3nc(NC(=O)C4CCCN(S(=O)(=O)C5CC5)C4)sc3c2)c1F (stereo not given),54.9%,31.5%,65%,43.1%,74.5%,47%,46.6%,76%,18%,3.08% (active),10.3%,19%,36.4%,77.4%,38.5%,43.7%,69.3%,66.5%,17.6%,33.2%
Cn1cc(-c2nc(N)nnc2-c2c[nH]c3ccc(F)cc23)c2cc(Br)cnc21,-27.7% (active),26.2%,10.4%,6.23% (active),26.2%,12.2%,-10.9% (active),-31.2% (active),5.12% (active),-0.149% (active),3.88% (active),-6.78% (active),0.188% (active),14.9%,29.8%,19.8%,15.8%,-33.2% (active),35.8%,0.236% (active)
